Data published in ChEMBL document CHEMBL1961873, “Compounds: GSK PKIS; Assays: Nanosyn kinase panel” (2012).

Assays:
[1] = molecular target: T1, Ephrin type-B receptor 2 (Homo sapiens) (UniProt P29323); conditions: at 1 µM
T1 sequence (whole entry): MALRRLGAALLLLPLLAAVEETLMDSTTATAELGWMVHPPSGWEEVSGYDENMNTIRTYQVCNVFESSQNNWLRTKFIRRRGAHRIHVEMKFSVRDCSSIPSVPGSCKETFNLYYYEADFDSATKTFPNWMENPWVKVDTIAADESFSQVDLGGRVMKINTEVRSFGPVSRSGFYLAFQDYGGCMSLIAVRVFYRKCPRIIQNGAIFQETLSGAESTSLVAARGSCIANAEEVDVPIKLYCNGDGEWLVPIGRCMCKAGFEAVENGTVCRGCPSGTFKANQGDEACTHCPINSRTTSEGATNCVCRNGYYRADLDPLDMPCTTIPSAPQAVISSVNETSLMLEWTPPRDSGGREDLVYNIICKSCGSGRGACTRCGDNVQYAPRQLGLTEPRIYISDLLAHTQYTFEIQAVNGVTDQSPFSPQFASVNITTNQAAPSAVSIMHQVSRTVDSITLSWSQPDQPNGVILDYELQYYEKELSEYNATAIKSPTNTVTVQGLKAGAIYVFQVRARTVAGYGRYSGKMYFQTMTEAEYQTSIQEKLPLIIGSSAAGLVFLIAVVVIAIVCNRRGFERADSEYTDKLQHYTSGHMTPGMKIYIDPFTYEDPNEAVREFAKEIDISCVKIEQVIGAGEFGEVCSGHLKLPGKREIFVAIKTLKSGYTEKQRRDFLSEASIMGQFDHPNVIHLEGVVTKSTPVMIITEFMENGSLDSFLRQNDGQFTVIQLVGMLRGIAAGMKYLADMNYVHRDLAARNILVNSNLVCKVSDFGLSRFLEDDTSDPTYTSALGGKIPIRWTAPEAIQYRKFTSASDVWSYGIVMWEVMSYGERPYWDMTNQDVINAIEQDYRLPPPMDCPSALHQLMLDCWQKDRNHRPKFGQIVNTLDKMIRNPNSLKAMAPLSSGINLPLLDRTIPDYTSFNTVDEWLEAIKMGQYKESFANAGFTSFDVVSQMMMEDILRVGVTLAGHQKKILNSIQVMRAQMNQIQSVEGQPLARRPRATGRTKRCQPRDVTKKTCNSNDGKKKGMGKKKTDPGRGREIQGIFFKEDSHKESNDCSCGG

[2] = molecular target: T2, Ephrin type-B receptor 3 (Homo sapiens) (UniProt P54753); conditions: at 0.1 µM
T2 sequence (whole entry): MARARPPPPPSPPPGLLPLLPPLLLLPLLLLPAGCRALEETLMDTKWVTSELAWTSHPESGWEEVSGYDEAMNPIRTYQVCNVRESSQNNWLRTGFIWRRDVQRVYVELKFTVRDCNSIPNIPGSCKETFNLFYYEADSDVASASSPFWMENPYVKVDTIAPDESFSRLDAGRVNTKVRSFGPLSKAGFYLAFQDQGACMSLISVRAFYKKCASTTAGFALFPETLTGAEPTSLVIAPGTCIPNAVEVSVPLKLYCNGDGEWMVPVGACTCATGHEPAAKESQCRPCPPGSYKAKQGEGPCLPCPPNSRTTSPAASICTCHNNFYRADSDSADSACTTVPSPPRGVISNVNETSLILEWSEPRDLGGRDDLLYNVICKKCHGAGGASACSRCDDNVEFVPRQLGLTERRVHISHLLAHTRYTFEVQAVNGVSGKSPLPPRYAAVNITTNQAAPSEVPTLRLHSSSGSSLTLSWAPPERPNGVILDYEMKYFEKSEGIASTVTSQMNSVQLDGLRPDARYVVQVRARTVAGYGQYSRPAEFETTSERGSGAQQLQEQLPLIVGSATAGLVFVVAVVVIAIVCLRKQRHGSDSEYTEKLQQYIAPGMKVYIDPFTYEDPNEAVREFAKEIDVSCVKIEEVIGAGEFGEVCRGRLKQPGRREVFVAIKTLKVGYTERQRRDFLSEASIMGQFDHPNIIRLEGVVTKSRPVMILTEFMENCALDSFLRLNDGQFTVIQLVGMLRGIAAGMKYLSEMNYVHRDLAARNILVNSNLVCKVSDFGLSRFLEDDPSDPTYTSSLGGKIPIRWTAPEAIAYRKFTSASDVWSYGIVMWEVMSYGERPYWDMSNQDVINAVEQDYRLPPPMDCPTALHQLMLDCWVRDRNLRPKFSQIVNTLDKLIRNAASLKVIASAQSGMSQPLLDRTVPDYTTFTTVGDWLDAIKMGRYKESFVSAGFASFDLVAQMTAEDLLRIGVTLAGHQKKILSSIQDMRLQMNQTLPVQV

[3] = molecular target: T2, Ephrin type-B receptor 3 (Homo sapiens); conditions: at 1 µM
[4] = molecular target: T3, Ephrin type-B receptor 4 (Homo sapiens) (UniProt P54760); conditions: at 0.1 µM
T3 sequence (whole entry): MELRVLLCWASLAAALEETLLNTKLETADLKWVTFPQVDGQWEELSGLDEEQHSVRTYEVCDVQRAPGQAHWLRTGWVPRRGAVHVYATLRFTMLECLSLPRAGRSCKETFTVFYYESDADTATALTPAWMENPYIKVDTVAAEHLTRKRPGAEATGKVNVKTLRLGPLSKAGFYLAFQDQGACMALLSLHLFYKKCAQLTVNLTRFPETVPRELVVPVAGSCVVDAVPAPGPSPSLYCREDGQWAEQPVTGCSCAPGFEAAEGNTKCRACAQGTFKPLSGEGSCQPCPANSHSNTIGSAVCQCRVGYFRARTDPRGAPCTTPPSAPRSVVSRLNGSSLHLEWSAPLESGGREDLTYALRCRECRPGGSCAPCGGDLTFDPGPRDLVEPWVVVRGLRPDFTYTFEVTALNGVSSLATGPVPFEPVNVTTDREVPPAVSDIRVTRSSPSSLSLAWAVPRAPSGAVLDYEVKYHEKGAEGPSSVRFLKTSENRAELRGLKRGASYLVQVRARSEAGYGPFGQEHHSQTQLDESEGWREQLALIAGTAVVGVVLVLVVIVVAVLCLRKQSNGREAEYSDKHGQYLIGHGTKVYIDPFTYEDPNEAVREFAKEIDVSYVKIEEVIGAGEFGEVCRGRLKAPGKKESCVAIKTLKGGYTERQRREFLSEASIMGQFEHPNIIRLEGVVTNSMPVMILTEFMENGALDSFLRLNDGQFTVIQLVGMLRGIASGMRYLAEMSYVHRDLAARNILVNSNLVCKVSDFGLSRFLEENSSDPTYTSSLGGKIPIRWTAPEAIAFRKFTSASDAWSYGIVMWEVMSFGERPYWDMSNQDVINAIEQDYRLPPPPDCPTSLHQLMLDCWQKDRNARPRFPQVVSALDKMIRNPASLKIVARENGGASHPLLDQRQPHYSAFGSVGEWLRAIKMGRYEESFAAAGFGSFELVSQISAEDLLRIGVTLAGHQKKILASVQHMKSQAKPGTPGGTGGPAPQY

[5] = molecular target: T3, Ephrin type-B receptor 4 (Homo sapiens); conditions: at 1 µM
[6] = molecular target: Receptor tyrosine-protein kinase erbB-2 (Homo sapiens) (UniProt P04626); conditions: at 0.1 µM
[7] = molecular target: Receptor tyrosine-protein kinase erbB-2 (Homo sapiens) (UniProt P04626); conditions: at 1 µM
[8] = molecular target: Receptor tyrosine-protein kinase erbB-4 (Homo sapiens) (UniProt Q15303); conditions: at 0.1 µM
[9] = molecular target: Receptor tyrosine-protein kinase erbB-4 (Homo sapiens) (UniProt Q15303); conditions: at 1 µM
[10] = molecular target: Tyrosine-protein kinase Fer (Homo sapiens) (UniProt P16591); conditions: at 0.1 µM
[11] = molecular target: Tyrosine-protein kinase Fer (Homo sapiens) (UniProt P16591); conditions: at 1 µM
[12] = molecular target: Tyrosine-protein kinase Fes/Fps (Homo sapiens) (UniProt P07332); conditions: at 0.1 µM
[13] = molecular target: Tyrosine-protein kinase Fes/Fps (Homo sapiens) (UniProt P07332); conditions: at 1 µM
[14] = molecular target: Fibroblast growth factor receptor 1 (Homo sapiens) (UniProt P11362); conditions: at 0.1 µM
[15] = molecular target: Fibroblast growth factor receptor 1 (Homo sapiens) (UniProt P11362); conditions: at 1 µM
[16] = molecular target: Fibroblast growth factor receptor 2 (Homo sapiens) (UniProt P21802); conditions: at 0.1 µM
[17] = molecular target: Fibroblast growth factor receptor 2 (Homo sapiens) (UniProt P21802); conditions: at 1 µM
[18] = molecular target: Fibroblast growth factor receptor 3 (Homo sapiens) (UniProt P22607); conditions: at 0.1 µM
[19] = molecular target: Fibroblast growth factor receptor 3 (Homo sapiens) (UniProt P22607); conditions: at 1 µM
[20] = molecular target: Fibroblast growth factor receptor 4 (Homo sapiens) (UniProt P22455); conditions: at 0.1 µM;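 note: values are mean percent inhibition of FGFR4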
Chain of Fibroblast growth factor receptor 4 (Homo sapiens) (P22455 22-802 limits assumed): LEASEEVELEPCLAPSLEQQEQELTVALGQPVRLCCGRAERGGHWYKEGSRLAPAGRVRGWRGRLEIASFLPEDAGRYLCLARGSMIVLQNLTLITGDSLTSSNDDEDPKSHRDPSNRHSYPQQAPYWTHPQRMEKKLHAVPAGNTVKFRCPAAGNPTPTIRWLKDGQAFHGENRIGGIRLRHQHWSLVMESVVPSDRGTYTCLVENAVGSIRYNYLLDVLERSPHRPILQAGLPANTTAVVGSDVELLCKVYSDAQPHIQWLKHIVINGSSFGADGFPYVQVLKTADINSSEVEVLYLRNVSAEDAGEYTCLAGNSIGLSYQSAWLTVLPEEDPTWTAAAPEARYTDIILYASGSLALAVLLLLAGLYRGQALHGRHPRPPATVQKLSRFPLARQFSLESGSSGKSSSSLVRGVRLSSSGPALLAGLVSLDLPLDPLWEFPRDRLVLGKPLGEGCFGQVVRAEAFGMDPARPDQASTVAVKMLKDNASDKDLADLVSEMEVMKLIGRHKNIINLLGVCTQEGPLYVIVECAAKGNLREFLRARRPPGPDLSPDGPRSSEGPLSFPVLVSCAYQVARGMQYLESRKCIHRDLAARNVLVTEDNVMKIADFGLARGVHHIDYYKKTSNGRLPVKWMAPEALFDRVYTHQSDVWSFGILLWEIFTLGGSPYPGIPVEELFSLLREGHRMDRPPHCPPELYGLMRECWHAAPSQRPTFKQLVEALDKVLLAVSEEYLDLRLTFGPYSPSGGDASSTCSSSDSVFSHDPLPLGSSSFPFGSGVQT

Chain of Fibroblast growth factor receptor 2 (Homo sapiens) (P21802 22-821 limits assumed): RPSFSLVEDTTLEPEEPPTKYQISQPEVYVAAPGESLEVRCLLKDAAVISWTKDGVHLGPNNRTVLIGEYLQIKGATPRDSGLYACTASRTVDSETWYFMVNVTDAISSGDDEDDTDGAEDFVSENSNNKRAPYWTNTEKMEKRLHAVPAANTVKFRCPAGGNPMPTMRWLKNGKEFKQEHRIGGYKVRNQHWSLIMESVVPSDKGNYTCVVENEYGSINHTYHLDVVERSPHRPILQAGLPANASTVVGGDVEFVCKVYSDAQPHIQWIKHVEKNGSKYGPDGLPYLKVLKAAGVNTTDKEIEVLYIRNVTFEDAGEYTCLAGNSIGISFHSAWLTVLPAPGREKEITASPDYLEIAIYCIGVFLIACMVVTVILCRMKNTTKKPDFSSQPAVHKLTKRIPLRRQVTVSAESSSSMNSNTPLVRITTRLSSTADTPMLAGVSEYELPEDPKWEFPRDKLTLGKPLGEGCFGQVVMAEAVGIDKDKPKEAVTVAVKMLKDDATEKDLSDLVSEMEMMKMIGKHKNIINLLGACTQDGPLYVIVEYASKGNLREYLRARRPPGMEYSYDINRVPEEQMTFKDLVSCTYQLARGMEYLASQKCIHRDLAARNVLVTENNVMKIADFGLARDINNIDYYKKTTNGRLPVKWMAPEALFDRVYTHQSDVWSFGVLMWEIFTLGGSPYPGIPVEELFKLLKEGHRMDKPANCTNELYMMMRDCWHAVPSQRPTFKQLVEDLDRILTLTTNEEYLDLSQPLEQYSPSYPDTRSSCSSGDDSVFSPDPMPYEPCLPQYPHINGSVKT
Chain of Tyrosine-protein kinase Fer (Homo sapiens) (P16591 whole entry, looked up): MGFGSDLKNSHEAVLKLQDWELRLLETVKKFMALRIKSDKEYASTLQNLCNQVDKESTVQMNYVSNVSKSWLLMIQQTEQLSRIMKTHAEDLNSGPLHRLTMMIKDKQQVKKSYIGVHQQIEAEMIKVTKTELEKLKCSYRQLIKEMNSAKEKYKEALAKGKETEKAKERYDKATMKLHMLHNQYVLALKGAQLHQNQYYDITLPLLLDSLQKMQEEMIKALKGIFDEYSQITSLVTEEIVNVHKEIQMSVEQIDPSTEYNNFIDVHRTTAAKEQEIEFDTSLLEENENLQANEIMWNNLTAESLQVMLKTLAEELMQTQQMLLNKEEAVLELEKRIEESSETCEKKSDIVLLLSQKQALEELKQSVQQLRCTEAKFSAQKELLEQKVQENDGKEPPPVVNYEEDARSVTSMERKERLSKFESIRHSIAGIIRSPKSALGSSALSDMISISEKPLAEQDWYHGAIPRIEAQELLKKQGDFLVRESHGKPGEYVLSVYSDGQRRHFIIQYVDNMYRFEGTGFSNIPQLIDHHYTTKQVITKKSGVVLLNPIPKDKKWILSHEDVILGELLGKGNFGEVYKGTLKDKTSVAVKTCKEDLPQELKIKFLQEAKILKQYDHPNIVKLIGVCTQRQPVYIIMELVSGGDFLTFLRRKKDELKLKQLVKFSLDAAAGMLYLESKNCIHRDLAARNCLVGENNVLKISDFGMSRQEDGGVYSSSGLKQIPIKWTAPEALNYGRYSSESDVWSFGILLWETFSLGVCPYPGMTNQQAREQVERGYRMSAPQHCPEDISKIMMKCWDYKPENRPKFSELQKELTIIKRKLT
Chain of Fibroblast growth factor receptor 3 (Homo sapiens) (P22607 23-806 limits assumed): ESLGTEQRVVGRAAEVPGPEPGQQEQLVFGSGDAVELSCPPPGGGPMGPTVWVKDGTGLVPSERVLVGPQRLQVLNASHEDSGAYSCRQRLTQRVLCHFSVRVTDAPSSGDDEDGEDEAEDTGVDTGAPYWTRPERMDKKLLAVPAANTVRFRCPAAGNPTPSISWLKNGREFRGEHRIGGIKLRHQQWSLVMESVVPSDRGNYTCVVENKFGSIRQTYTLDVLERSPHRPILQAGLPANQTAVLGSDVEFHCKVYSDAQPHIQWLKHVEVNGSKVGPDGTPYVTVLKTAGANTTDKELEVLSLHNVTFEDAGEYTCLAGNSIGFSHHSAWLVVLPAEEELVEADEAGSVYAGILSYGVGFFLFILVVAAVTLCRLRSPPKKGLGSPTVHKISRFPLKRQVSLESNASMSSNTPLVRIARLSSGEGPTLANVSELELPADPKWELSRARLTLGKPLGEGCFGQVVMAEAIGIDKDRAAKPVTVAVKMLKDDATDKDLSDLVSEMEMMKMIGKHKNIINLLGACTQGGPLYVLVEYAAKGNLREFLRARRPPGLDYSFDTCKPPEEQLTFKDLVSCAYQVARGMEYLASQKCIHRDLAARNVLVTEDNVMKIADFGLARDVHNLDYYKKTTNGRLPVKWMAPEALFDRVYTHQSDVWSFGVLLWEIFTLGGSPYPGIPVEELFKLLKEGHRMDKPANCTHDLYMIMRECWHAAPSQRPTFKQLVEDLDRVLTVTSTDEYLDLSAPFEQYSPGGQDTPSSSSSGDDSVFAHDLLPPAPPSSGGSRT
Chain of Receptor tyrosine-protein kinase erbB-4 (Homo sapiens) (Q15303 whole entry): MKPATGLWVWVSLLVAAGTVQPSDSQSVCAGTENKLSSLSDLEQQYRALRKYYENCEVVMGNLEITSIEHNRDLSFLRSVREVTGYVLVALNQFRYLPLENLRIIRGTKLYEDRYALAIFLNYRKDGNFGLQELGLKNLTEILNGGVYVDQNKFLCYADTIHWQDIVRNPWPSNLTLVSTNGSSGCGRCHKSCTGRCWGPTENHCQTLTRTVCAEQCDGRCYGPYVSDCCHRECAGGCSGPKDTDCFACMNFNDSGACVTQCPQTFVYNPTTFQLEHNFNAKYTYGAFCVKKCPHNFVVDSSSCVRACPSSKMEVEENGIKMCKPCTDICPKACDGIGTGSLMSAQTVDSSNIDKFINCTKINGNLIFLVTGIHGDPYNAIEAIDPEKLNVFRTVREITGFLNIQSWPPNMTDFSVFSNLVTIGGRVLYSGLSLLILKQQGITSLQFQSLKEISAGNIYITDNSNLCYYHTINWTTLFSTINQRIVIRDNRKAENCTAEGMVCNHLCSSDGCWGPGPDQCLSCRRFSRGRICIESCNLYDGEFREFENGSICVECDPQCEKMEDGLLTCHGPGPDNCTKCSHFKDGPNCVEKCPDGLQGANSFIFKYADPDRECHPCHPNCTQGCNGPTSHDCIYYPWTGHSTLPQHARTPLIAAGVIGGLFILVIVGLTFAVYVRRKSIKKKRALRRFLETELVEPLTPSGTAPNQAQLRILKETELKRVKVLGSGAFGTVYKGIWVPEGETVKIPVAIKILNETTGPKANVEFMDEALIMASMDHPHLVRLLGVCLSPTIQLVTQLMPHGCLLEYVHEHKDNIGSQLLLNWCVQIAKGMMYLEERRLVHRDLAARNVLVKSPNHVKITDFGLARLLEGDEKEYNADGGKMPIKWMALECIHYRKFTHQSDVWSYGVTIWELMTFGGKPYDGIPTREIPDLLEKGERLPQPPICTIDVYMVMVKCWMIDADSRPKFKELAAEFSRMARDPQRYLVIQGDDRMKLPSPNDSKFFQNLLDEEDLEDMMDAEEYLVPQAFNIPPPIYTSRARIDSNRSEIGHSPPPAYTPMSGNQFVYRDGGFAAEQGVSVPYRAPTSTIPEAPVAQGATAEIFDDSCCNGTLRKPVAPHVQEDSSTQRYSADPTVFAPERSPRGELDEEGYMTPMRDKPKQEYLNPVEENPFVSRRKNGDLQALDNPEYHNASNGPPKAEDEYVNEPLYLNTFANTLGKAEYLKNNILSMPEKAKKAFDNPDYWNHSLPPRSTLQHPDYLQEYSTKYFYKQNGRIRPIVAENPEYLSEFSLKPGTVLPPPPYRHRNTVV

| Compound | inhibition [1] | inhibition [2] | inhibition [3] | inhibition [4] | inhibition [5] | inhibition [6] | inhibition [7] | inhibition [8] | inhibition [9] | inhibition [10] | inhibition [11] | inhibition [12] | inhibition [13] | inhibition [14] | inhibition [15] | inhibition [16] | inhibition [17] | inhibition [18] | inhibition [19] | inhibition [20] |
| --- | --- | --- | --- | --- | --- | --- | --- | --- | --- | --- | --- | --- | --- | --- | --- | --- | --- | --- | --- | --- |
| CCS(=O)(=O)c1ccc(OC)c(Nc2nccc(N(C)c3ccc4c(C)n[nH]c4c3)n2)c1 | 43.6% | 2.23% | 6.04% | 17.4% | 65.8% | 7.28% | 13.4% | 18.5% | 60.5% | 2.69% | 34.3% | 3.93% | 6.48% | 8.89% | 37.3% | 18.8% | 56.1% | 17.4% | 54.7% | -0.42% |
| CCS(=O)(=O)c1ccc(OC)c(Nc2ncc(-c3cccc(OC)c3)o2)c1 | 24.3% | 3.22% | 2.36% | 3.32% | 11.9% | -0.52% | 0.18% | 10.5% | 22.1% | -0.2% | 3.8% | 1.8% | 2.42% | 9.22% | 40.2% | 30.9% | 68.2% | 28.7% | 70% | 2.6% |
| NS(=O)(=O)c1ccc(NC=C2C(=O)Nc3ccc4ncsc4c32)cc1 | 26.1% | 5.96% | 2.98% | 4.95% | 12.2% | 1.93% | -0.87% | 17.8% | 11.2% | 5.32% | 27.7% | 12.3% | 17.1% | 13.4% | 41.9% | 31.5% | 63.8% |  | 65% | -2.6% |
| C[C@@H](Oc1cc(-n2cnc3ccc(OC[C@@H](O)CO)cc32)sc1C(N)=O)c1ccccc1Cl | -2.42% | -1.05% | -0.83% | -3.41% | -0.4% | 0% | 0.61% | -3.03% | -1.55% | -1.75% | 4.95% | -0.94% | 0.05% | -7.07% | 0.72% | -1.37% | 8.23% | 0.92% | 6.57% | -1.57% |
| Cc1cc(Cl)cc2c1NC(=O)C2=NNc1ccc(S(N)(=O)=O)cc1 | 1.31% | 3.65% | 1.13% | 1.3% | 1.46% | 2.46% | 3.15% | 6.08% | 6.7% | 2.65% | 5.08% | 0.93% | 0.42% | 3.14% | 2.77% | 1.45% | 3.49% | 1.47% | 0.97% | -0.13% |
| COc1cc2ncnc(Nc3ccc(C)c(O)c3)c2cc1OC | 41.4% | 6.58% | 2.9% | 8.74% | 36.9% | 7.8% | 26.3% | 31.7% | 68.7% | 4.24% | 7.9% | 2.91% | 3.54% | 4.9% | 17.2% | 5.64% | 15.8% | 6.03% | 10.2% | -0.45% |
| Cc1ccc(NC(=O)CC2CC2)cc1-c1ccc(C(=O)NCC2CC2)cc1 | 11.6% | 4.23% | 3.77% | 0.66% | 3.43% | 0.13% | 3.41% | 6.43% | 8.12% | 4.27% | 7.65% | 2.28% | 4% | 5.11% | 4.06% | 1.09% | 4.24% | 2.17% | 3.92% | -2.17% |
